Some test systems named below: NCI-H23 lung; NCI-H226 lung; NCI-H322M lung; HOP-62 NSCLC; NCI-H460 lung; HOP-92 NSCLC; NCI-H522 lung; A549/ATCC NSCLC; 786-0 renal; COLO 205 colon.
Common to all, as to assay: NCI-60 one-dose screen, 48 h (100 = growth as untreated, 0 = no growth, -100 = all killed)
Common to all, as to conditions: 10 µM unless noted

Here are results for 13 compounds from PubChem BioAssay (NCI).

Molecules are shown by their SMILES. This is part of a sample that, as a whole, favours compounds with a hit. Of some 83,000 tested, about 20% had one in any assay.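 Testing used 96-well plates and a 48-hour single-concentration exposure. Example: -40 means 40% of the starting cells died.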 Unmarked numbers belong to inactive results. Activity calls are given as the source filed them. How the source made its calls: active means growth percent below 10; inactive means the rest.

In the case of `O=C1[C@@H]2Cc3c([nH]c4ccccc34)[C@H](c3ccc(Cl)cc3)N2C(=O)CN1C1CCN(Cc2ccccc2)CC1`, the growth in the assay on NCI-H23 lung was 74.1%; with NCI-H226 lung, 70.5%; with NCI-H322M lung, 59.2%; in the assay with HOP-62 NSCLC, 75.7%; in the assay on NCI-H460 lung it was 34.4%; with HOP-92 NSCLC, 41.4%. In addition, the growth with NCI-H522 lung is 84.6%; in the assay with A549/ATCC NSCLC, 38.8%; in the assay with 786-0 renal, 68.1%; in the assay with COLO 205 colon, 53.4%.

In the case of `Clc1ccc2[nH]cc(-c3nn4cc(-c5cccnc5)nc4s3)c2c1`, the growth with NCI-H23 lung was 92.8%; with NCI-H226 lung, 96.5%; in the assay on NCI-H322M lung, 98%; in the assay with HOP-62 NSCLC, 82.2%; with NCI-H460 lung it was 99.9%; in the assay with HOP-92 NSCLC, 83.6%. Further, the growth in the assay on NCI-H522 lung was 97.1%; in the assay with A549/ATCC NSCLC it was 99.4%; in the assay with 786-0 renal it was 113%; in the assay on COLO 205 colon, 88.9%.

Turning to `CC(Nc1c(C#N)cnc2ccc(-c3cncc(O)c3)cc12)c1ccccc1` (stereo not given), the growth with NCI-H23 lung is 1.12% (active); in the assay on NCI-H226 lung, 2.59% (active); with NCI-H322M lung it was -36.8% (active); in the assay with HOP-62 NSCLC, 5.27% (active); in the assay with NCI-H460 lung it was 0.377% (active); in the assay on HOP-92 NSCLC, -3.64% (active). Besides, the growth was -43.4% (active) in the assay with NCI-H522 lung, 15.9% in the assay on A549/ATCC NSCLC, -1.52% (active) with 786-0 renal and 57.6% with COLO 205 colon.

Regarding `CCCCN1C(=O)/C(=c2\sc3n(c2=O)C2C(NN=3)N(CC)C(=O)N2CC)c2cc(C)ccc21` (stereo not given), the growth in the assay on NCI-H23 lung is 95.5%; in the assay on NCI-H226 lung, 87.3%; in the assay on NCI-H322M lung, 88.1%; with HOP-62 NSCLC it was 108%; with NCI-H460 lung it was 102%; in the assay with HOP-92 NSCLC, 86.5%. Besides, the growth in the assay on NCI-H522 lung is 88.3%; with A549/ATCC NSCLC it was 91.4%; with 786-0 renal, 94.4%; with COLO 205 colon, 94%.

As for `O=S(=O)(Oc1ccc(-c2cn3ccoc3n2)cc1)c1cccc(C(F)(F)F)c1`, the growth was 98% with NCI-H23 lung; 93.5% in the assay on NCI-H226 lung; 102% in the assay with NCI-H322M lung; 104% with HOP-62 NSCLC; 104% in the assay with NCI-H460 lung; 91.7% in the assay on HOP-92 NSCLC. In addition, the growth in the assay with NCI-H522 lung was 90.3%; with A549/ATCC NSCLC, 99.6%; with 786-0 renal it was 99.9%; in the assay with COLO 205 colon it was 115%.

On to `C#CCOc1cccc(/C(N)=N/C(N)=N/c2nc3ccccc3s2)c1`, for which the growth in the assay with NCI-H23 lung was 50.2%; in the assay on NCI-H226 lung, 68.1%; in the assay with NCI-H322M lung, 96.3%; in the assay on HOP-62 NSCLC, -36.3% (active); in the assay with NCI-H460 lung, 90.5%; with HOP-92 NSCLC, 125%. In addition, the growth was 96.9% in the assay on NCI-H522 lung, 10.8% with A549/ATCC NSCLC, 107% with 786-0 renal and 119% with COLO 205 colon.

For the compound `CN(C)c1ccc(/C=N/Nc2nc(N/N=C/c3ccc(N(C)C)cc3)nc(N3CCCCC3)n2)cc1`, the growth with NCI-H23 lung is 96.7%; with NCI-H226 lung it was 102%; with NCI-H322M lung it was 100%; with HOP-62 NSCLC, 81.8%; in the assay with NCI-H460 lung it was 70.9%; in the assay with HOP-92 NSCLC, 84%. Further, the growth is 96.2% with NCI-H522 lung, 78.5% in the assay with A549/ATCC NSCLC, 88.2% with 786-0 renal and 83.5% in the assay on COLO 205 colon.

For the compound `N#Cc1c(-c2ccc(F)cc2)cc(-c2c[nH]c3ccccc23)nc1-c1c[nH]c2ccccc12`, the growth in the assay on NCI-H23 lung was 100%; in the assay on NCI-H226 lung, 94%; in the assay with NCI-H322M lung it was 106%; in the assay on HOP-62 NSCLC, 101%; in the assay on NCI-H460 lung, 104%; with HOP-92 NSCLC, 93.4%. For the same compound, the growth in the assay with NCI-H522 lung was 97%; in the assay on A549/ATCC NSCLC, 101%; in the assay with 786-0 renal, 99.5%; with COLO 205 colon, 113%.

In the case of `CN1CCN(Cc2ccc(NC(=O)c3cncc(C#Cc4cnc5ccc(N6CCOCC6)nn45)c3)cc2C(F)(F)F)CC1`, the growth in the assay with NCI-H23 lung was -65.9% (active); in the assay with NCI-H226 lung, -62.3% (active); with NCI-H322M lung, -11.3% (active); with HOP-62 NSCLC, -79.7% (active); with NCI-H460 lung, -80.6% (active); in the assay on HOP-92 NSCLC, -25.6% (active). In addition, the growth in the assay with NCI-H522 lung was -79.2% (active); in the assay with A549/ATCC NSCLC it was -84.9% (active); in the assay on 786-0 renal it was -80.7% (active); with COLO 205 colon, -87.3% (active).

For the compound `Nc1ncc(-c2ccc3ncnc(NCc4ccccc4)c3c2)cn1`, the growth in the assay with NCI-H23 lung was 55.4%; in the assay with NCI-H226 lung it was 33.9%; with NCI-H322M lung it was 8.77% (active); in the assay with HOP-62 NSCLC it was 35.7%; in the assay on NCI-H460 lung it was 44.7%; in the assay on HOP-92 NSCLC, 8.86% (active). Also, the growth in the assay on NCI-H522 lung was 23.8%; in the assay on A549/ATCC NSCLC it was 41.3%; in the assay with 786-0 renal it was 31.3%; with COLO 205 colon, 69.3%.

`O=C(CSc1cc[n+](CCCCO)c2ccccc12)n1ccc2ccccc21`: the growth is 95.8% with NCI-H23 lung; 89.6% in the assay on NCI-H226 lung; 96.8% with NCI-H322M lung; 91.8% in the assay on HOP-62 NSCLC; 99.2% with NCI-H460 lung; 103% in the assay with HOP-92 NSCLC. In addition, the growth with NCI-H522 lung is 99.4%; in the assay on A549/ATCC NSCLC it was 103%; in the assay with 786-0 renal, 108%; in the assay on COLO 205 colon, 106%.

In the case of `O=S(=O)(Oc1ccc(-c2cn3ccsc3n2)cc1)c1cccc(C(F)(F)F)c1`, the growth with NCI-H23 lung is 109%; with NCI-H226 lung, 90.2%; with NCI-H322M lung, 103%; with HOP-62 NSCLC it was 110%; in the assay with NCI-H460 lung, 104%; in the assay on HOP-92 NSCLC, 106%. For the same compound, the growth in the assay on NCI-H522 lung is 94.6%; in the assay with A549/ATCC NSCLC, 98.9%; in the assay on 786-0 renal, 102%; in the assay with COLO 205 colon, 113%.

Turning to `C[C@H]1OCC2(CCN(c3cnc(C(=O)Nc4cc(F)cc5cccnc45)cn3)CC2)[C@H]1N`, the growth in the assay with NCI-H23 lung is 75.3%; in the assay on NCI-H226 lung it was 80%; in the assay on NCI-H322M lung, 81.4%; with HOP-62 NSCLC, 84.1%; in the assay with NCI-H460 lung, 89.1%; with HOP-92 NSCLC it was 34.7%. For the same compound, the growth in the assay with NCI-H522 lung is 31.6%; in the assay on A549/ATCC NSCLC it was 77.3%; with 786-0 renal it was 60.1%; in the assay with COLO 205 colon, 13.3%.
